Source: PubChem BioAssay (NCATS)
Inconclusive results are not listed. Active and inactive are the calls of the source. The call rests on the fitted dose curve; in most records, active means well fitted inhibition curve with a large enough effect; inconclusive means small, poorly fitted or top-dose-only effect; inactive means flat fitted curve, though single readings scatter.

Assay: qHTS for Inhibitors of Plasmodium falciparum (7G8) proliferation (AID 504316); further: nearly all actives have a fitted effect of over 65% in size;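 on activity change, negative = inhibition: 0% = DMSO vehicle and -100% = 0.29 µM artemisinin full kill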
Details: P. falciparum 7G8 in erythrocytes, SYBR Green DNA, 72 h; series mostly up to 6.7 µM; activity change, negative = inhibition: at the top concentration
From the text: Plasmodium falciparum is a virulent malarial parasite that kills 1-2 million people worldwide each year. Malaria not only inflicts tremendous suffering and morbidity on the human population, but has dramatically influenced the course of civilization with profound sociological and economic implications (Shah, S. 2010). Transmitted by mosquitoes, the sporozoite form of the parasite enters the blood stream to infect hepatocytes, where they become merozoites that infect red blood cells (erythrocytes). Within erythrocytes, merozoites begin a […] cycle of growth and division, after which the parasite is released to infect new red blood cells. Gametocytes, which form within erythrocytes as well, circulate in the bloodstream and are ingested by the mosquito, thereby completing the life cycle (see CDC website). To profile malarial lines for differential chemical responses and to identify inhibitors of malarial growth, an assay that measures P. falciparum growth and replication within erythrocytes was employed. This assay uses a DNA binding fluorescent dye (SYBR Green) to detect parasite DNA following cell lysis. Because mature erythrocytes lack DNA, only Plasmodium-derived DNA is detected. The P. falciparum line cp250, derived from a malarial isolate from Cambodia, (Mu, J., et al. 2010) was added to the panel of lines, Dd2, HB3, 7G8 and GB4 in this study. Laboratory of Assay Development and Screening Technology [ADST] and NIH Chemical Genomics Center [NCGC] Boston University, Chemistry Department, Center for Chemical Methodology and Library Development [CMLD-BU] NIH National Institute of Allergy and Infectious Diseases [NIAID]
ADST Assay Protocol Summary: The 1536-well SYBR Green viability assay was based on the method of Bennett et al (2004) and described previously in 1536-well format (Yuan J., et al. 2009). For screening 3 ul culture medium was dispensed into 1536 well black clear bottom plates (Aurora Biotechnologies) using a Multidrop Combi (Thermo Fisher Scientific Inc.), 23 nL compounds in DMSO were added by a pin transfer (Cleveland, P.H. and Koutz, P.J, 2005) using a pin tool-based delivery system (Kalypsys), and 5 ul of erythrocytes infected with P. falciparum one of five lines (cp250, Dd2, HB3, 7G8 or GB4, 0.3% parasitemia, 2.5% hematocrit final concentration) were added. The plates were incubated at 37C in a humidified incubator in 5% CO2 for 72 h, and 2 ul lysis buffer (20 mM Tris HCl, 10 mM EDTA, 0.16% saponin, 1.6% triton X, 10X SYBR Green I (supplied as 10,000X final concentration by Invitrogen) was added to each well. The plates were mixed for 25 sec with gentle shaking and incubated overnight at room temperature in the dark. The following morning, fluorescence intensity at 485(14) nm excitation and 535(25) nm emission wavelengths was measured on an EnVision (Perkin Elmer) plate reader. Plate reads were normalized relative to the control inhibitor (0.29 uM artemisinin) and vehicle (DMSO) wells present on each plate and then corrected by an algorithm using vehicle-only control plates at the beginning and end of the compound plate stack. References Shah, S. (2010). The Fever: how malaria has ruled humankind for 500,000 years. New York, Sarah Crichton Books. CDC web site, http://www.cdc.gov/malaria/about/biology/index.html Mu, J., Myers, R.A., Jiang, H., Liu, S., Ricklefs, S., Waisberg, M., Chotivanich, K., Wilairatana, P., Krudsood, S., White, N.J., et Plasmodium falciparum genome-wide scans for positive selection, recombination hot spots and resistance to antimalarial drugs Nature Genetics 2010, 42, pp 268-271 Bennett TN, Paguio, M., Gligorijevic, B., Seudieu, C., Kosar, A. D., Davidson, E., and Roepe, P. D. Novel, rapid, and inexpensive cell-based quantification of antimalarial drug efficacy Antimicrobial Agents Chemother. 2004, 48(5): pp 1807-10 Yuan J, Johnson RL, Huang RL, Wichterman J, Jiang HY, Hayton K, Fidock DA, Wellems TE, Inglese J, Austin CP, Su XZ. […]
Potency means the concentration at half of the fitted maximal effect.

Compound | activity change, negative = inhibition | Potency
C=C(C)CO[C@H]1C=C[C@@H](c2ccccc2)O[C@H]1CO | 18.9% (inactive) | 
COC(=O)N[C@@H](c1ccccc1)[C@]1(C(C)=O)CCCC1=O | -2.28% (inactive) | 
COC(=O)CC=C1c2ccccc2[C@@H](OC)[C@@H]1C |  | inactive
COC(=O)CCCC1=CC2=C(c3ccccc3)C(=O)C(C)(OC(=O)C3CCCC3)C(=O)C2=CN1Cc1ccc2c(c1)OCO2 (stereo not given) |  | inactive
COc1ccc([C@]23Cc4cc(OC)c(OC)cc4[C@H](O2)C2=C(CC4(CCCCC4)OC2=O)O3)cc1 | -17.2% (inactive) | 
O=C(NC(CC1=CCCCC1)c1ccccc1)C(F)(F)F (stereo not given) | 2.78% (inactive) | 
COC(=O)C(C(=O)OC)[C@@H]1O[C@@]23COCC[C@]2(C)[C@@H]3c2ccccc21 | -10.5% (inactive) | 
COc1cc2c(cc1OC)[C@@H]1O[C@](c3ccsc3)(C2)OC2=C1C(=O)OC1(CCCCC1)C2 | -4.17% (inactive) | 
C[C@H]1C(C(=O)N2CCCC2)=Cc2[nH]c(=O)[nH]c2C=C1c1ccccc1 | -2.66% (inactive) | 
C=CC[C@@H]1C=C[C@H](ON=C[C@@H](N[S+](=O)([O-])c2ccc(C)cc2)[C@H](C)C=CCC(=O)OC)[C@H](CO)O1 | -14.5% (inactive) | 
CC=CC1=CC2=CC(=O)C(C)(OC(=O)c3c(C)cc(O)cc3O)C(=O)C2=CO1 (stereo not given) | -0.428% (inactive) | 
CCOC(=O)CN1C(=O)[C@]2(OCCC=C[C@@H]2C)c2cc(OC)ccc21 | -3.48% (inactive) | 
CCO[C@H](c1cc(OC)cc([N+](=O)[O-])c1OC)[C@H](C)[C@@H](OC)[C@H](C)C=CCC(=O)OC | -3.48% (inactive) | 
CCCCC#C[C@@H]1C=C[C@H](Oc2ccc(C(=O)OC)cc2)[C@@H](COC(=O)OCC)O1 | -9.01% (inactive) | 
CCCCC1=CC2=C(c3ccco3)C(=O)C(C)(OC(=O)c3ccc(OC)cc3)C(=O)C2=CN1c1ccc(OC)cc1 (stereo not given) | 0.697% (inactive) | 
CCN(CC)CCCN=C1NC(c2ccccc2)C(C(=O)OC)=C(C)N1CC (stereo not given) | 1.29% (inactive) | 
C=CCNC(=O)N1CCc2nc(CCCC)c3c(c2C1)CO[C@@H](C)C3 |  | inactive
COC(=O)C(C(C)=O)C(=O)C(Cc1ccccc1)NC(=O)OCc1ccccc1 (stereo not given) | 13.2% (inactive) | 
C=CC[C@@]1(C(=O)OC)C=C[C@@H](C)[C@H](c2ccccc2Br)N1C(=O)C(F)(F)F | -3.87% (inactive) | 
COC(=O)NC(C=Cc1ccccc1)C(C(C)=O)C(=O)OC (stereo not given) | -17.7% (inactive) | 

Compound | activity change, negative = inhibition | Potency
Cc1ccc(C(O)C2=CCCC2=O)cc1 (stereo not given) | 5.96% (inactive) | 
C=CCOC(=O)N[C@H](c1cccc(C(F)(F)F)c1)C(C(C)=O)C(C)=O | 5.92% (inactive) | 
COC(=O)c1cc(C(=O)OC)n2c(C)cc3ccccc3c12 | 3.63% (inactive) | 
CC(=O)OC[C@H]1O[C@H](C#Cc2ccc(F)cc2F)C=C[C@H]1OC(C)=O | -7.16% (inactive) | 
COC(=O)CC=C[C@@H](C)[C@H](NC(=O)OC)c1ccccc1Br | 0.645% (inactive) | 
C=CC[C@@H]1C=C(C(=O)OC)N(C(=O)C(F)(F)F)[C@@H](c2ccccc2Br)[C@@H]1C | 1.74% (inactive) | 
CC(C)=CCN1C(=O)C2(CC(C)=C[C@@H](C)O2)c2c(Br)cccc21 (stereo not given in full) | -7.11% (inactive) | 
COC(=O)C(C(=O)OC)[C@H]1c2ccccc2[C@@H]2C(=C[C@@H](C)[C@H]3C(=O)N(c4ccccc4)C(=O)[C@H]32)N1C(=O)OC | -7.86% (inactive) | 
COc1ccc(COC(=O)NN=C2C[C@@H](O)[C@@H](O)[C@@H]3[C@H]4C(=O)N(c5ccc(F)cc5F)C(=O)[C@@H]4CC[C@H]23)cc1 | 6.44% (inactive) | 
C=CCOCCC=C1c2ccccc2[C@@H](OC)[C@@H]1C |  | 1510 nM (active)
COC(=O)CCCC1=CC2=C(c3ccccc3)C(=O)C(C)(OC(=O)C3CCCC3)C(=O)C2=CN1CCN1CCOCC1 (stereo not given) |  | inactive
COCCN1C(=O)NC(CCc2ccccc2)C(C(=O)OC)=C1C (stereo not given) | -8.05% (inactive) | 
COCCN1C(=O)NC(c2cccc(F)c2)C(C(C)=O)=C1C (stereo not given) | 6.98% (inactive) | 
CCN1C(=O)NC(c2cccc(F)c2)C(C(C)=O)=C1C (stereo not given) | 3.49% (inactive) | 
COc1ccc2c(c1)O[C@H](c1ccc3c(c1)OCO3)[C@@H](OC(=O)NCc1ccc3c(c1)OCO3)C2=O | -7.31% (inactive) | 
COC(=O)C1=NOC2(C=C(Br)C(OC)=C(Br)C2=O)C1 (stereo not given) | -2.02% (inactive) | 
C[C@@H]1C=CCCO[C@]12C(=O)Nc1ccccc12 | -2.12% (inactive) | 
CC(C)CON=C1C[C@@H](O)[C@@H](O)[C@@H]2[C@H]3C(=O)N(Cc4ccc5c(c4)OCO5)C(=O)[C@@H]3CC[C@H]12 | -9.96% (inactive) | 
CCN1C(=O)[C@@H]2[C@H]3[C@H](O)[C@H](O)CC(=NO[C@H](C)c4cn([C@@H]5COC[C@@H]5O)nn4)[C@@H]3CC[C@H]2C1=O | 5.99% (inactive) | 
CC1(OC(=O)C2CCCC2)C(=O)C=C2C=C(c3ccc(C#N)cc3)OC=C2C1=O (stereo not given) | 3.32% (inactive) | 
